Experimental findings from PubChem BioAssay (NCI) are described below.

“And” between values parts separate entries of the source, which are not always exact repeats. Equal values may be shown once. This is part of a sample that, as a whole, favours compounds with a hit. Of some 83,000 tested, about 20% had one in any assay.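 Step 1: grow cells in 96-well plates. Step 2: add test compound at a single concentration. Step 3: incubate 48 h. Step 4: record percent growth.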 The source made the active and inactive calls. The calls were made as follows: active = growth percent below 10; inactive = the rest.

This experiment concerns HL-60(TB) leukemia. As to the kind of experiment: NCI-60 one-dose screen, 48 h (100 = growth as untreated, 0 = no growth, -100 = all killed). The settings on record: 10 µM unless noted.
Consider `COc1cc(CNC(=O)/C=C/C=C/c2ccc3c(c2)OCO3)ccc1OCc1cn(-c2ccc(Cl)c(Cl)c2)nn1`, for which the growth was 85.4% (inactive).

For `O=C(NCCNc1nccc(-c2c(-c3cccc(O)c3)nc3sccn23)n1)c1cccc(C(F)(F)F)c1`, the growth is 95.5% (inactive).

For `O=C(O)c1ccc(-c2nn(-c3ccc(C(=O)O)cc3)cc2/C=N/Nc2c(F)c(F)cc(F)c2F)cc1`, the growth was 96.5% (inactive).

Take `C#Cc1ccccc1NC(=O)c1sc2nc3c(cc2c1N)CCCCC3`: the growth is 99.7% (inactive).

With `COc1cc(OC)c(/C=C/C(=O)c2c(OC)cc(OC)cc2OC)c(OC)c1`, the growth was -25.1% (active).

`O=C1C=CC(=O)N1c1ccc(N2C(=O)C=CC2=O)cc1`: the growth is -50.6% (active).

Regarding `Nc1n[nH]c2cccc(C#Cc3cccc(NC(=O)c4cccc(C(F)(F)F)c4)c3)c12`, the growth was 9.22% (active).

Take `COc1ccc2nc(NC(=O)CSc3nnc4n3S(=O)(=O)c3ccccc3N4c3ccccc3)sc2c1`: the growth is -83.2% (active).

As to `Cc1cccc(Cc2cnc(NC(=O)c3ccc4nnsc4c3)s2)c1`, the growth was 94.1% (inactive).

As for `C[C@H]1[C@H](C)CC[C@]2(CO)CC[C@]3(C)C(=CC[C@@H]4[C@@]5(C)CCCNC(C)(C)[C@@H]5CC[C@]43C)[C@H]12`, the growth was -55% (active).

With `CC[C@@]1(O)C(=O)OCc2c1cc1n(c2=O)Cc2cc3c(CN(C)C)c(O)ccc3nc2-1`, the growth was -7.06% (active) and -36.1% (active).

For the molecule `CCOC(=O)CNC(=O)CCCCSc1ncnc2nc[nH]c12`, the growth is 91.1% (inactive).

With `CCOC(=O)C(CCC(C)C)C(=O)OCC`, the growth was 72.8% (inactive).

Regarding `CN(C)CCC(=O)Nc1ccc(-n2cc(-c3cccc(NC(=S)Nc4cccc(-c5cn(-c6ccc(NC(=O)CCN(C)C)cc6)nn5)c4)c3)nn2)cc1`, the growth is 94% (inactive).

As for `CC(=O)Nc1ccc(OC(C)=O)cc1`, the growth is -9.02% (active) and 104% (inactive).

Take `C=C(C)[C@@H]1CC[C@]2(C(=O)OC)CC[C@]3(C)[C@H](CC[C@@H]4[C@@]5(C)C/C(=C/c6ccc(OC)cc6)C(=O)C(C)(C)[C@@H]5CC[C@]43C)[C@@H]12`: the growth is 87.6% (inactive).

Take `Cc1c(C(=O)O[C@H]2[C@@H]3[C@H](C)CC[C@H]3[C@]3(C)O[C@@]2(C2CCCCC2)C[C@H]3OC(=O)CO)ccc2ccccc12`: the growth was -31.5% (active).

For the molecule `NC(Cc1ccccc1)C(=O)NC(Cc1ccccc1)C(=O)O` (stereo not given), the growth was 105% (inactive) and 102% (inactive).

With `O=C(CSc1nc2ccc([N+](=O)[O-])cc2[nH]1)Nc1ccc(F)cc1`, the growth is 71.6% (inactive).

Consider `O=[N+]([O-])c1ccccc1N(S(=O)(=O)c1ccccc1)S(=O)(=O)c1ccccc1`, for which the growth is 5.52% (active) and 108% (inactive).

Consider `COc1cc(NCCN=C(N)NC(N)=NC(C)C)c2ncccc2c1`, for which the growth is 74.8% (inactive).

For `c1ccc2cc3nc4cc5ccccc5cc4nc3cc2c1`, the growth is 90.5% (inactive).

Consider `O=C1OC(c2ccccc2)=N/C1=C\c1ccccc1`, for which the growth is 113% (inactive).

As to `Clc1ccc(C2=NN(c3ccccc3)[C@H](c3cn(-c4ccccc4)nc3-c3ccccc3)C2)cc1`, the growth was 116% (inactive).

Regarding `Cc1ccc2[nH]c3ccccc3c2c1`, the growth is 99.7% (inactive).

On to `COc1ccc(-c2nc3sc(-c4ccccc4)c(-c4ccccc4)n3c2/C=C/C(=O)c2ccccn2)cc1`, for which the growth is 50.5% (inactive).

Turning to `Cc1cc(C)c2c(-c3nnc(N)s3)cc(=O)oc2c1`, the growth was 98% (inactive).

For `Cc1ccc2nc(C[n+]3ccc4ccccc4c3)ccc2c1`, the growth is 26.1% (inactive).

On to `CNC(=O)c1cccc(-c2ccc3c(N4CCOC[C@@H]4C)nc(N4CCOC[C@@H]4C)nc3n2)c1`, for which the growth was 28.2% (inactive) and 7.66% (active).

For the molecule `O=C1/C(=C/c2ccc([N+](=O)[O-])cc2)Oc2ccc(O)cc21`, the growth is 86.1% (inactive).

`NC(=O)c1cccc(-n2ccc3cc(NC(=O)Nc4ccc(Cl)c(C(F)(F)F)c4)ccc32)n1`: the growth is 99.3% (inactive).

As to `CC1(C)CCCN1CCCN1c2ccccc2Sc2ccc(Cl)cc21`, the growth is 46% (inactive).

Regarding `COc1ccc(OC)c(/C=N/Nc2ncnc3c2c(C)nn3C)c1`, the growth is 88.9% (inactive).

In the case of `CC(=O)OC[C@]12CCC(C)(C)C[C@H]1[C@@]1(O)[C@H](O)C[C@@H]3[C@@]4(C)CCCNC(C)(C)[C@@H]4CC[C@@]3(C)[C@]1(C)CC2`, the growth was 105% (inactive).

For `O=C(OCc1ncc(-c2ccc(C(F)(F)F)cc2)c(NC2CCCCCC2)n1)c1c(F)c(F)c(F)c(F)c1F`, the growth was 27.5% (inactive).
